Screens from PubChem BioAssay.
The list is not random: actives were taken first. Their share in the collection is about 3.9%.
PLCg1 inh = PLC-gamma1 (human) inhibition, primary screen; P19174; purified PLC-gamma1, fluorogenic substrate, fluorescence; inhibition, % at 12.2 µM; 370,000 tested, 0.84% active; AID 720700; in the data active = inhibition above about 9.5%
Yeast superoxide = yeast age-related superoxide inhibition as caloric restriction mimetic. S. cerevisiae aged cells, superoxide DHE fluorescence; active compounds read low. superoxide response (% of plate mean), % at 10 µM. 330,000 tested, 0.18% active;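 active = superoxide response under a set limit, about three screen SD below normal, cut at about 65% in these data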;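 note: yeast aged for seven days with compound at 30 °C before DHE staining; 100% = average MFI of all compound-treated wells on the plate with controls excluded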
PLC-beta3 inh = PLC-beta3 (human) inhibition, primary screen | Purified PLC-beta3, fluorogenic substrate, fluorescence | inhibition, % at 12.2 µM | 370,000 tested, 0.18% active | AID 720704; in the data active = inhibition above about 11%;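 note: 0% = median of compound wells on plate and 100% = full blocker control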
Target sequence (Q01970 whole entry, looked up): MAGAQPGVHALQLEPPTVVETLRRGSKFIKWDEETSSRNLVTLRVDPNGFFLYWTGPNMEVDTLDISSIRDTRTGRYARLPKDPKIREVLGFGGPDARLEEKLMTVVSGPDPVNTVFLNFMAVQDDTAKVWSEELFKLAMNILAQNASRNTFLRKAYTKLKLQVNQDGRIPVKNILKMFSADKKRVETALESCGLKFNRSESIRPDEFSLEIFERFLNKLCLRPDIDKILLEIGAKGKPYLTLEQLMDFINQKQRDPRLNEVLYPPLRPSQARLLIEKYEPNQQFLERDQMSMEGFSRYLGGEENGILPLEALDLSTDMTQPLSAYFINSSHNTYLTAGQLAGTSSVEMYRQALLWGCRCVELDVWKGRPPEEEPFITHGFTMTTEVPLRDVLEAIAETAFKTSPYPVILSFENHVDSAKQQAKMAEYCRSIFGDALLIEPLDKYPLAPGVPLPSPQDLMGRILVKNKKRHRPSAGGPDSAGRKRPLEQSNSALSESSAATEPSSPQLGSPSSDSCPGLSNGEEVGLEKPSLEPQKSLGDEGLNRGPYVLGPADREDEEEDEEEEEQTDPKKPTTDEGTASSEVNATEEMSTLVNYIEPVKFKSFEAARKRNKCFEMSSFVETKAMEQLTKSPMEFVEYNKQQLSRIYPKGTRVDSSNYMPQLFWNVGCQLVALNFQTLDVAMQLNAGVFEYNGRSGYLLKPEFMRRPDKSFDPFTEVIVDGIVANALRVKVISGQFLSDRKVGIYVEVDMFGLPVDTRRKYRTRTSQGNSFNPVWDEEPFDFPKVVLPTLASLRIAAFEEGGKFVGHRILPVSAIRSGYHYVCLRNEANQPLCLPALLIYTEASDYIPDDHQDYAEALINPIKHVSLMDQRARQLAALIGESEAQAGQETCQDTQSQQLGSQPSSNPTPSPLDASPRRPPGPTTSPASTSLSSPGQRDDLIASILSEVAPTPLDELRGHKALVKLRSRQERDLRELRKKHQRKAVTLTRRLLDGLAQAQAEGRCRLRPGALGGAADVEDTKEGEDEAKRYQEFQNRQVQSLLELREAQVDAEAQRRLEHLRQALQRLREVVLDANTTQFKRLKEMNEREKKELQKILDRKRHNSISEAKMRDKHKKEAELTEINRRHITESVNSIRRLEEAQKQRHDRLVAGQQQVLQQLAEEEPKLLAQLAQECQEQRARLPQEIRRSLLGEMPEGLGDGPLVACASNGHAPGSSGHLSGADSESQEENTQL
AHR activator = activates the human aryl hydrocarbon receptor. P35869. AHR-responsive luciferase reporter cells, luminescence. activation, % at 5 µM. 320,000 tested, 2.5% active. AID 2796; in the data active = activation above about 47%;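 note: 0% = vehicle wells and 100% = reference agonist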
HIF act = HIF pathway transcriptional activation; 300,000 tested, 0.32% active; activation, % at 7.5 µM (by protocol); U2OS HRE-luciferase reporter, luminescence; normalized: DMSO 0%, desferrioxamine 100%; AID 1910;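 active = mean activation of at least 10% of the iron chelator positive control signal, with at least half of replicates also reaching 10%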
sPLA2-III inh = Blocks human group III sPLA2 activity. inhibition, % at 12.2 µM. QFRET BODIPY PC-A2 liposome hydrolysis, fluorescence. 370,000 tested, 0.56% active;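 active = inhibition above mean plus 3 SD of compounds lying within the high and low control bounds, cut at about 19% in these data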;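 note: 0% = median of test compound wells and 100% = no enzyme DMSO wells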
Starred values were filed as active, the others as inactive; i = inactive; . = not tested or not shown.

SMILES	PLCg1 inh	Yeast superoxide	PLC-beta3 inh	AHR activator	HIF act	sPLA2-III inh
Nc1nc(OCC2CCCCC2)c2[nH]cnc2n1	0	94	-1	56*	0	-4
O=C(c1ccc(Cl)cc1)c1oc2ccccc2c1CS(=O)c1ccc(Cl)cc1 (configuration not stated)	-4	102	-9	3	0	2
Cc1ccc(/C=N/NC(=O)c2c(-c3ccccc3)noc2C)c(O)c1	-14	105	-17	-2	18*	12
COC(=O)C1=C(C)N(C)C(=NCC2CC2)NC1c1ccccc1 (configuration not stated)	1	.	1	.	.	14
CCn1c(C)cc(/C=C2\NC(=O)N(Cc3ccc(Cl)cc3)C2=O)c1C	-32	98	-52	42	0	1
O=C1CC(c2ccc(S(=O)(=O)NCc3ccncc3)cc2)CN1 (configuration not stated)	0	109	-1	78*	0	12
C=C1c2cccc(C(F)(F)F)c2O[C@H](C(=O)OCC)[C@H]1OC	-4	98	-5	.	.	-9
COC(=O)c1[nH]c2ccc(C)cc2c1NC(=O)Oc1ccccc1	-28	103	-41	54*	0	-3
Cc1nc2c(-c3ccc(F)cc3)cnn2c(N)c1-c1ccccc1	-495	106	i	-7	-1	13
Cc1c(C(=O)NC2CCOC2)oc2c(F)cccc12 (configuration not stated)	0	106	-10	79*	4	4
COC(=O)[C@]12C[C@H](CC(=O)N3CCN(C(=O)C4CC4)CC3)C(=O)N(Cc3ccc(Cl)cc3Cl)C1=C[C@H](C(C)C)O[C@@H]2C1CC1	-1	.	0	.	.	-14
COc1ccc(O)c(CNn2c(-c3ccc(Br)cc3)nc3ccccc3c2=O)c1	-4	103	-7	62*	0	5
CCn1c(=O)cc(OCC(=O)NCc2cccs2)c2ccccc21	-3	112	-2	68*	0	4
O=C(NCc1ccccc1)[C@@H]1CCCN1C(=O)[C@H]1CCCN1C(=O)c1ccc(F)c(C(F)(F)F)c1	3	.	4	.	.	5
Cc1c(C(=N)C(C#N)C#N)c(=N)oc2c1ccc1ccccc12	-75	107	-104	65*	2	-16
Cc1cc(C(=O)Nc2ccccc2N2CCOCC2)ccc1[N+](=O)[O-]	4	108	5	72*	0	0
COC(=O)[C@]12C[C@H](CC(=O)NCc3ccc(C)o3)C(=O)N(Cc3ccc(Cl)cc3Cl)C1=C[C@H](C(C)C)O[C@@H]2C1CC1	-1	.	2	.	.	-16
Cn1cc(CC(=O)N2CCN(c3ccc(Cl)cc3)CC2)c2ccccc21	5	89	4	13	42*	-41
O=C(Nc1ccc(-c2nc3cc(Cl)ccc3o2)cc1)C1CCCO1 (configuration not stated)	-3	100	-2	55*	0	-4
CCOc1ccc(NC(=O)NCc2ccco2)cc1	-1	98	1	9	0	2
COc1cccc2cc(-c3nc4ccccc4[nH]3)c(=O)oc12	i	88	i	72*	3	8
O=C(NCc1ccccc1)[C@@H]1CCCN1C(=O)[C@H]1CCCN1C(=O)c1ccc(F)cc1F	3	.	5	.	.	0
COc1cccc2sc(Nc3nnc(-c4ccccc4Cl)o3)nc12	-86	113	-100	63*	0	-3
Cc1ccc(C)c(CC(=O)N2CCCC(c3cc(C(=O)NCc4ccccc4)no3)C2)c1 (configuration not stated)	0	.	-2	.	.	-12
Cn1c(/C=C/c2ccc(Cl)cc2)nc2ccccc2c1=O	-11	93	-20	49*	-11	0
SMILES	PLCg1 inh	Yeast superoxide	PLC-beta3 inh	AHR activator	HIF act	sPLA2-III inh
CC(=O)N1C(=O)C(=C2C=C(C)OC(C)=C2)c2ccccc21	-15	90	3	55*	0	0
COc1ccc(N(CCCN2C(=O)c3cccc4cccc(c34)C2=O)C(=O)c2cccnc2)cc1	0	109	1	75*	0	-7
COc1ccc(S[C@]2(C(=O)N3CCOCC3)CC(=O)N(C(=O)C3CC3)[C@@H]2c2ccc(OC)cc2)cc1	1	.	1	.	.	-5
CC(C)(C)c1ccc(C(=O)Nc2cccc([N+](=O)[O-])c2)cc1	4	80	1	2	1	-7
CCOC(=O)c1c(C)[nH]c(C(=O)OCc2ccc(C)cc2)c1C	2	105	-8	49*	2	-13
Cc1nc(C)c(-c2csc(Nc3cccnc3)n2)s1	-2	100	-11	94*	1	5
CCOC(=O)c1c(C)[nH]c(C(=O)N/N=C\c2ccccc2O)c1C	-23	88	-25	5	57*	-2
C[C@@H]1OC(C2CCCCC2)N(C)[C@H]2C[C@H]3c4cc(-c5ccc6c(c5)OCO6)ccc4CCN3C[C@@H]12 (some centres not stated)	-2	.	-2	.	.	-1
O=C(Nc1cccc(F)c1)c1ccc(-c2ccccc2Cl)o1	.	97	.	50*	3	.
CC(C)(C)OC(=O)N1CCC(N[C@@H](Cc2c[nH]c3ccccc23)C(=O)NCC(c2ccccc2)c2ccccc2)(C(=O)NC2CCCCC2)CC1	0	.	2	.	.	-73
CCC(=O)Nc1ccc(N2CCN(S(C)(=O)=O)CC2)cc1	-1	105	1	0	-1	8
Cc1ncc(CO)c(/C=N/NC(=S)Nc2ccc(Cl)c(Cl)c2)c1O	-234	75	-257	25	0	-9
Cc1ccc(NC(=O)[C@H]2CC(=O)O[C@@H]2c2ccccc2)cc1C	5	.	-5	.	.	9
c1ccc(-c2nnc(-c3ccccc3)o2)cc1	2	85	-2	59*	2	-8
O=C(Cc1csc(-c2ccccc2)n1)Nc1ccc(C(F)(F)F)cc1	3	104	1	55*	0	14
CCOc1ncccc1C(=O)Nc1nc(C(C)(C)C)cs1	-3	92	-3	59*	0	11
CCCCNC(=O)c1c(N)[nH]c(C(=O)c2ccccc2)c1-c1ccc(Cl)cc1	-1	.	-5	.	.	-2
CSC1=NC(C(Cl)(Cl)Cl)N=C(c2ccc(C)cc2)N1 (configuration not stated)	0	70	-5	67*	0	4
COc1ccccc1NC(=O)c1cc2ccc(O)cc2o/c1=N\O	-76	119	-78	-1	1	-29
COc1ccc(CCNC(=O)CCn2cccc2)cc1OC	1	96	-1	2	0	-7
CC(C)[C@@H](C)/C=C/[C@@H](C)[C@H]1CC[C@@H]2[C@]1(C)CCC1[C@]23C=C[C@]2(C[C@@H](O)CC[C@]12C)N(c1cnccn1)O3 (some centres not stated)	7	.	-7	.	.	8
O=C(NC(=S)Nc1cccc([N+](=O)[O-])c1)c1ccccc1	0	102	-8	2	4	3
CC(=O)Nc1nc(C)c(-c2csc(Nc3ccc(O)cc3)n2)s1	.	74	.	49*	.	.
CC(=C\C=O)/C(C)=C/CC[C@@H]1O[C@@H]2C[C@@H]3O[C@](C)(C[C@H]4C[C@H](O)[C@@H]5O[C@@H]6C[C@H](O)[C@@H](C)O[C@@]6(C)CC[C@H]5O4)[C@@H](O)CC[C@@]3(C)O[C@H]2[C@@H](O)[C@@H]1C	3	.	0	.	.	5
Cc1ccc(Nc2nc3ccccc3n3cnnc23)cc1C	-10	103	-17	20	1	1
O=C(Nc1cccc(F)c1)C1CCCN(c2cnccn2)C1 (configuration not stated)	-19	99	-39	52*	1	0
